Source: PubChem BioAssay
MCF10A rereplic – induces DNA re-replication in MCF 10a normal breast cells; Potency, µM (highest dose often 46.1 µM), inactives show top-dose activity, positive = re-replication, usual class: activators; actives 2.9% (n = 350,000); MCF 10A DNA re-replication, Hoechst nuclear intensity, 48 h; note: % of control where 0% means no effect; nearly all actives have a fitted effect of over 50% in size
HT1080NT lethal – kills 2HG-producing HT-1080-NT fibrosarcoma cells. HT-1080-NT fibrosarcoma viability, CellTiter-Glo ATP luminescence, 48 h. Potency, µM (doses to about 46.1 µM), for inactives: at the top dose activity, negative = less viability, hits mostly cytotoxic. actives 1.6% (n = 360,000);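 note: NT is the 2HG producing partner of a matched IDH1 knockdown line; 0% = DMSO-treated cells and -100% = media-only wells without cells; nearly all actives have a fitted effect of over 55% in size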
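Viability of the 2HG-overproducing fibrosarcoma line after 48 hours of compound exposure at 37 degrees C was determined by luminescence with CellTiter-Glo, and concentration-effect curves were then fitted and categorized.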
KB-3-1 cytotox – KB-3-1 parental cell cytotoxicity | AID 1347075 | KB-3-1 viability, CellTiter-Glo ATP luminescence, 72 h | Potency, µM (titrated, usually from 46.1 µM), usual class: cytotoxic | actives 1.4% (n = 400,000); note: % is set by controls: 0 for no effect and ±100 for the full control effect; nearly all actives have a fitted effect of over 60% in size
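Cytotoxicity in the drug-sensitive parental line KB-3-1 was scored as loss of CellTiter-Glo luminescence following 72 h incubation with compound. Values come from curve fitting of normalized concentration-response data.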
SW480 rerep – inducers of DNA re-replication in SW480 colon cancer cells | SW480 DNA re-replication, Hoechst DNA content imaging, 48 h | Potency, µM (titrated, usually from 46.1 µM), for the others: top-dose re-replication activation, usual class: activators | actives 1.8% (n = 340,000) | AID 624297; note: % of control where 0% means no effect; nearly all actives have a fitted effect of over 55% in size
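250 cells/well; 23 nL cpd via pin tool; 48 hr, 37 C, 5% CO2; Hoechst 40 min; imager read of total nuclear intensity, ex 405/em 500-530 nm.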
HT1080 IDH1KD tx – HT-1080 IDH1 knockdown cell toxicity (counter line); HT-1080 IDH1 knockdown viability, ATP luminescence, 48 h; Potency, µM (doses to about 46.1 µM), without a hit: at the top dose activity, negative = toxicity, usual class: cytotoxic; actives 2% (n = 360,000);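 note: 0% = DMSO wells and -100% = cell-free medium wells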
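Using the IDH1-knockdown HT-1080 line run in the same batch and compound series as the NT line, viability after 48 h at 37 °C was determined by CellTiter-Glo luminescence and expressed as % activity.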
KB-V1 cytotox – kills drug-selected multidrug resistant KB-V1 cells; AID 1347076; Potency, µM (highest dose often 46.1 µM), most hits filed as cytotoxic; actives 3.4% (n = 400,000); KB-V1 MDR cells viability, CellTiter-Glo, 72 h; note: % is set by controls: 0 for no effect and ±100 for the full control effect; nearly all actives have a fitted effect of over 60% in size
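Following 72 h at 37 degrees C with compound, KB-V1 cell viability was read by CellTiter-Glo luminescence, medium being phenol-red-free DMEM plus 10% FBS; concentration-response parameters came from normalized, curve-fitted qHTS data.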
* = called active by the depositor; i = inactive; ? = inconclusive; . = not tested or not shown; [ ] = dose if it differs, or a comment. A selection: hits, their analogues and other compounds. The true share with any hit is near 8%. Calls come from the whole dose curve; as a rule, active = well fitted curve in the direction sought with a large enough effect; inconclusive = small, poorly fitted or top-dose-only effect, or another doubt; inactive = no such curve, though single readings can be large; an effect the other way counts as inactive or inconclusive. Potency is the fitted concentration of half-maximal effect.

SMILES	MCF10A rereplic	HT1080NT lethal	KB-3-1 cytotox	SW480 rerep	HT1080 IDH1KD tx	KB-V1 cytotox
O=C(Nc1ccccc1)OC[C@H](CN1CCCCC1)OC(=O)Nc1ccccc1	-2%[20.6 µM]	.	.	2%[20.6 µM]	.	.
O=C(Nc1ccccc1)c1ccccc1Oc1ccc(C(F)(F)F)cc1[N+](=O)[O-]	7%	-29%	?	0%	-29%	?
COCCn1c(C)cc(C(=O)CN2CCCCC2)c1C	7%	9%	i	-2%	2%	i
Cc1ccc(Cl)cc1N1CCN(S(=O)(=O)c2c(C)[nH]c(C)c2C(=O)N2CCCC2)CC1	9%	-6%	i	-6%	-18%	i
CC(C)c1ccccc1NC(=O)CN1C(=O)c2cccc3cccc1c23	.	.	i	.	.	i
CC(C)C[C@H](NC(=O)OC(C)(C)C)c1nnc(SCc2ccccc2)o1	430%[0.0737 µM]	-8%	i	2.6µM*	-22%	?
O=C(NC1CCCCC1)C(c1ccco1)N(C(=O)c1csnn1)C1CCCC1 (stereo not drawn)	0%	-3%	i	-5%	1%	16µM*
CCN(c1ccccc1)c1nnc(NC(=O)Nc2ccc(Br)cc2F)s1	.	.	i	.	.	?
CCc1nn2c(-c3ccco3)ccnc2c1-c1ccccc1	.	.	i	.	.	i
Cc1ccc(NC(=O)c2cccc(S(=O)(=O)N3CCCC3)c2)nc1	?	-15%	i	-120%	-13%	i
CC[C@@H]1C(c2ccc(F)cc2)=NN(c2ccccc2)[C@H]1C(=O)N1CCOC1=O	?	-6%	i	16%	-8%	i
O=C(NCC(F)(F)F)c1cc2c(c(-c3cccc(-c4ccccc4F)c3)n1)[C@H](CCO)N(C(=O)CC1CC1)C2	.	?	?	.	?	16µM*
COc1ccc(-c2ccc3c(c2)S(=O)(=O)c2cccc(C(=O)NC4CCCC4)c2C3=O)cc1OC	?	10%	i	-16%	5%	i
O=C1c2cc3ccccc3c(-c3ccccc3)c2C(=O)N1c1ccccn1	-2%	2%	i	-4%	1%	13µM*
COc1ccc(C(=O)NC(Nc2ccccc2)C(Cl)(Cl)Cl)cc1 (stereo not drawn)	?	-6%	?	2%	-18%	8.2µM*
Clc1ccc(Cn2ncc3c(NCc4ccccc4)ncnc32)cc1	6.5µM*	5.8µM*	5.2µM*	?	4.6µM*	6.5µM*
O=C1C=C(NCCc2cc(Br)c(O)c(Br)c2)C(=O)c2ncccc21	?	?	7.3µM*	3.7µM*	10µM*	5.8µM*
O=C1N/C(=C\c2ccc(N3CCOCC3)c(F)c2)C(=O)N1Cc1ccccc1	?	?	i	-5%	18µM*	i
C=C1CC[C@H](O)C/C1=C/C=C1\CCC[C@]2(C)[C@@H]([C@H](C)CC[C@@H](O)C(C)(C)O)CC[C@@H]12	?	.	.	21%	.	.
CCc1cccc(-n2c(C)nc3c(cnn3-c3ccc(C)c(C)c3)c2=O)c1	.	.	?	.	.	i
COc1ccccc1N(CC(=O)NC1CCCCC1)C(=O)Cn1nnc(-c2ccc(C)o2)n1	7%	-3%	i	-1%	-1%	?
Cn1cc(CN2CCCC(C(=O)c3ccc(-c4ccccc4)cc3)C2)cn1 (stereo not drawn)	0%	?	i	8%	-24%	i
COc1cc(NC(=O)C2CCN(S(=O)(=O)c3ccc4c(c3)CCCC(=O)N4)CC2)cc(OC)c1	.	.	i	.	.	i
Cc1ccc(C(=O)NCC(c2ccco2)S(=O)(=O)c2ccccc2)cc1C (stereo not drawn)	.	.	i	.	.	i
O=Cc1cn(-c2ccccc2)nc1-c1cc2c(ccc3ccccc32)oc1=O	2.9µM*	12%	i	2%	10%	i
SMILES	MCF10A rereplic	HT1080NT lethal	KB-3-1 cytotox	SW480 rerep	HT1080 IDH1KD tx	KB-V1 cytotox
COC(=O)C1=CN(Cc2ccc(OC)c(OC)c2)C=C(C(=O)OC)C1c1ccc(O)cc1	?	1%	i	99%	-12%	?
O=c1[nH]c(Nc2ccccc2)cc2ccccc12	13µM*	2%	i	19%	9%	i
Cc1cc(=O)n2[nH]c(C)c(-c3ccccc3)c2n1	-6%	-2%	i	-4%	8%	?
O=C(c1cccn2c(=O)c3ccccc3nc12)N1CCN(Cc2ccc3c(c2)OCO3)CC1	28%	13%	i	-1%	-4%	i
Cc1cc(NCCNC2=CC(=O)CCC2)nc2ccccc12	-4%	7%	i	-5%	4%	i
O=C(O)CSc1nnc(-c2ccccc2)c(-c2ccccc2)n1	19%	3%	i	19%	0%	i
C=Cc1ccc(Cn2nc(-c3ccc(C)cc3)ccc2=O)cc1	?	-22%	i	16µM*	-18%	i
Cc1ccc(NC(=O)CSc2nnnn2-c2ccc3c(c2)OCO3)cc1C	16µM*	-7%	i	?	-8%	i
C=Cc1ccc(CN2C(=O)N(c3cccc(Cl)c3)S(=O)(=O)c3ccccc32)cc1	.	.	i	.	.	i
COc1cccc(-n2c(=O)c3sc4ccccc4c3n(CC(=O)Nc3ccc(F)cc3F)c2=O)c1	.	.	i	.	.	i
O=C(C[C@@H]1C[C@H]2c3cc(NC(=O)c4cccnc4)ccc3O[C@H]2[C@H](CO)O1)NCc1ccc(Oc2ccccc2)cc1	.	?	18µM*	.	?	i
CCN(C(=O)c1cn(CC)c(=O)c2cc(OC)c(OC)cc12)c1ccc(C)c(C)c1	.	.	i	.	.	i
CCn1cc(C(=O)NCc2ccco2)c(=O)c2cc(S(=O)(=O)N3CCCCCC3)ccc21	?	15µM*	21µM*	-2%	?	i
CCOC(=O)c1sc(NC(=O)Nc2ccccc2)cc1C	?	?	?	-1%	?	?
CN(C(=O)CN1C(=O)S/C(=C\c2ccc(F)cc2)C1=O)C1CCS(=O)(=O)C1 (stereo not drawn)	10%	23%	i	5%	-7%	?
Cc1cc2nc(Sc3c([N+](=O)[O-])nc(C)n3Cc3ccccc3)[nH]c2cc1C	21µM*	?	?	?	?	i
Cc1cc(N2CCN(C)CC2)nc2ccc(NC(=S)N3CCCCCC3)cc12	?	-14%	i	14%	-9%	i
C=CCn1cnc2c(c1=O)c1nc3ccccc3nc1n2/N=C/c1ccccn1	5%	8%	i	8%	0%	?
Cc1ccc(Cn2cc(C(=O)c3ccc4c(c3)OCO4)c(=O)c3cc(C)ccc32)cc1	.	.	i	.	.	i
C=CCc1cccc2cc(C(=O)N3CCN(C(=O)c4ccco4)CC3)c(=O)oc12	13µM*	0%	i	?	-10%	?
CN1c2ccccc2-c2nc3ccccc3n2C1c1cccs1 (stereo not drawn)	10µM*	?	?	?	?	?
C[n+]1ccc(/C=C/c2ccccc2O)c2ccccc21	?	-6%	i	0%	?	?
